# Hits are enriched below; roughly 0.87% of the tested compounds scored in any of these assays.
# APE1 inh-1 – qHTS Assay for Inhibitors of the Human Apurinic/apyrimidinic Endonuclease 1 (APE1) | DNA repair nuclease/redox regulator APEX1 (Homo sapiens), P27695 | recombinant APE1, TAMRA/BHQ-2 abasic DNA cleavage fluorescence | Potency, µM (doses to about 65.8 µM), without a hit: top-dose activity change, negative = inhibition, actives largely listed as inhibitors | actives 0.35% (n = 350,000) | AID 2517, 2012;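 note: plate controls were vehicle for no effect and reference inhibitor for full effect; nearly all actives have a fitted effect of over 55% in size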
#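 Kinetic fluorescence read (525 ex/598 em nm, three reads 60 s apart) of AP-site incision; signal = third minus first read. Enzyme 0.75 nM, dual-labelled THF duplex 50 nM, compound preincubation 15 min RT.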
# GCN5L2 inh – qHTS Assay for Inhibitors of GCN5L2 | Histone acetyltransferase KAT2A (Homo sapiens), Q92830 | GCN5L2 HAT assay, ThioGlo1 CoA-SH fluorescence | Potency, µM (top dose mostly 58.9 µM), for inactives: top-dose activity change, negative = inhibition, actives largely listed as inhibitors | actives 0.21% (n = 390,000)
# Target sequence (Q92830 whole entry, looked up): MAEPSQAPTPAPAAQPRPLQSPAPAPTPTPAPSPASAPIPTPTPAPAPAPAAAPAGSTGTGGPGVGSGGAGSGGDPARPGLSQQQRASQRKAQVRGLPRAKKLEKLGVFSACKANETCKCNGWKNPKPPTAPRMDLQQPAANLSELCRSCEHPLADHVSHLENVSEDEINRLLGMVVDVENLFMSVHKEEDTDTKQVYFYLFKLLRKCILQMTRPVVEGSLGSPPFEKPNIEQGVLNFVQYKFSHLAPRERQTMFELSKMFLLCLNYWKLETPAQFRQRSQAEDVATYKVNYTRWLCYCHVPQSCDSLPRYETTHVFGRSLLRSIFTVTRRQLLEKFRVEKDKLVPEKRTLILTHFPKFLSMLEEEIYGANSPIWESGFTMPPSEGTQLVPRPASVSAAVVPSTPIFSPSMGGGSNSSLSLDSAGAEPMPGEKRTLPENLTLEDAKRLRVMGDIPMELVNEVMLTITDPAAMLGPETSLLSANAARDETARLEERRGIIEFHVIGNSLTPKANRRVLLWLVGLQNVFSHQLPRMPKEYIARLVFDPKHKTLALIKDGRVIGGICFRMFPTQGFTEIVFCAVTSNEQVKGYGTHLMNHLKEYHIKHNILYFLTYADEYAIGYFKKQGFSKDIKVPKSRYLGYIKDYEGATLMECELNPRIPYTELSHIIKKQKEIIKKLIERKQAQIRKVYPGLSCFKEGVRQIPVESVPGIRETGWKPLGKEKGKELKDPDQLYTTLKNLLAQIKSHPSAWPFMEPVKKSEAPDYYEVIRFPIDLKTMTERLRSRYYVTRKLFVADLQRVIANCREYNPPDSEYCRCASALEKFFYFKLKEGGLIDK
#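 qHTS, 1536-well. 20nM enzyme, pH 7.5 HEPES/EDTA/Tween-20 buffer; 15 min compound preinc., RT. Start: 75uM H3(1-25), 70uM AcCoA, 50uM ThioGlo1. Read Ex340/Em540 at t=0 (autofluorescence flag) and t=20 min.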
# BLM inh – qHTS Assay for Inhibitors of Bloom's syndrome helicase (BLM) | recombinant BLM DNA unwinding, fluorescence dequenching | Potency, µM (series often up to 56.1 µM), for inactives: top-dose activity change, negative = inhibition, usual class: inhibitors | actives 0.2% (n = 350,000);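 note: plate controls were vehicle for no effect and no enzyme for full effect; nearly all actives have a fitted effect of over 35% in size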
# TDP1 inh – qHTS Assay for Inhibitors of Tyrosyl-DNA Phosphodiesterase (TDP1); Tyrosyl-DNA phosphodiesterase 1 (Homo sapiens), Q9NUW8; actives 0.28% (n = 350,000); AID 485290, 2010; Potency, µM (titrated, usually from 130 µM), inactives show top-dose activity change, negative = inhibition, actives largely listed as inhibitors; recombinant TDP1, AlphaScreen DNA substrate cleavage; note: nearly all actives have a fitted effect of over 40% in size
#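 Signal: AlphaScreen proximity between streptavidin donor and anti-FITC acceptor beads on intact substrate. Reaction: Tdp1 1 nM, substrate 15 nM final, 5 min RT after 15 min compound preincubation.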
# RECQ1 helicase – qHTS Assay for Inhibitors of RecQ-Like Dna Helicase 1 (RECQ1); ATP-dependent DNA helicase Q1 (Homo sapiens), P46063; RECQ1 DNA unwinding, red fluorescence kinetic read; Potency, µM (series often up to 57.3 µM), inactives show at the highest dose activity, negative = inhibition, actives largely listed as inhibitors; actives 0.54% (n = 240,000);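 note: plate controls were vehicle for no effect and no enzyme for full effect; nearly all actives have a fitted effect of over 30% in size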
#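 RECQ1T1 50 nM; forked duplex (20 bp + 30-nt ss tails) 200 nM, ATP 2 mM final; pH 8.0, 2 mM MgCl2, 2.5 ug/ml poly(dI-dC); 15 min compound preincubation; discontinuous kinetic read over 2 h at RT.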
# APE1 dye cs – Counterscreen for APE1 Inhibitors: Fluorescent Dye Displacement Assay | shares compounds with APE1 inh-1 | DNA fluorescent dye displacement counterscreen, fluorescence | Potency, µM (series often up to 28.5 µM), for the others: top-dose activity change, negative = inhibition, most hits filed as inhibitors | actives 7% (n = 480);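 note: loss of thiazole orange fluorescence as the dye is displaced from duplex DNA; 0% = ThO with dsDNA and no compound and -100% = ThO without dsDNA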
# EndoIV counter – Counterscreen for APE1 Inhibitors: qHTS Assay for Inhibitors of Endonuclease IV. shares compounds with APE1 inh-1. E. coli Endo IV, fluorogenic AP-site DNA cleavage. Potency, µM (doses to about 27.1 µM), without a hit: at the highest dose activity change, negative = inhibition, usual class: inhibitors. actives 4% (n = 560);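 note: plate controls were uninhibited enzyme wells for no effect and no enzyme buffer wells for full effect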
# APE1 inh-2 – Confirmation qHTS Assay for Inhibitors of the Human Apurinic/apyrimidinic Endonuclease 1 (APE1); shares compounds with APE1 inh-1; purified APE1, fluorogenic abasic-site DNA cleavage; Potency, µM (series often up to 57.1 µM), inactives show top-dose activity change, negative = inhibition, hits mostly inhibitors; actives 44% (n = 750); AID 2572, 2010; note: nearly all actives have a fitted effect of over 30% in size
# APE1 FP inh – qHTS FP-Based Assay for Inhibitors of the Human Apurinic/apyrimidinic Endonuclease 1 (APE1); shares compounds with APE1 inh-1; actives 7% (n = 480); Potency, µM (series often up to 28.5 µM), for inactives: top-dose activity, negative = inhibition, most hits filed as inhibitors; APE1 binding to TAMRA-labelled double-stranded DNA, fluorescence polarization displacement; AID 2573, 2010
# * = called active by the depositor; i = inactive; ? = inconclusive; nt = no result given; ! = repeats disagree; [ ] = another dose, or the depositor's remark. Calls come from the whole dose curve; as a rule, active = well fitted curve in the direction sought with a large enough effect; inconclusive = small, poorly fitted or top-dose-only effect, or another doubt; inactive = no such curve, though single readings can be large; an effect the other way counts as inactive or inconclusive. Unless noted, % is set by controls: 0 for no effect and ±100 for the full control effect; potency is the fitted concentration of half-maximal effect.
SMILES,APE1 inh-1,GCN5L2 inh,BLM inh,TDP1 inh,RECQ1 helicase,APE1 inh-2,others
Nc1ccc(N)c(C(=O)O)c1,1.26µM*,7.94µM*,5.62µM*,0.282µM*,11.2µM*,2.24µM*,
Fc1cccc(NCc2cccn2-c2nnc(N3CCOCC3)s2)c1,nt,-18.2%,1.7%,2.1%,nt,nt,
CCc1cc2c(=O)c(-c3nc4ccccc4n3C)coc2c(CN2CCN(C)CC2)c1O,?,-5.9%,-11.7%,50.1µM*,?,?,
Nc1c(C(=O)O)ccc2c1C(=O)c1ccccc1C2=O,?,-13.5%,-14.5%,7.7%,?,nt,
COc1ccc(C(=O)NCC(=O)OC(C(=O)Nc2cc(C(F)(F)F)ccc2Cl)c2ccccc2)cc1OC (configuration not stated),nt,nt,nt,-0.5%,nt,nt,
CC[C@H](C)[C@H]1O[C@]2(CC[C@@H]1C)C[C@@H]1C[C@@H](C/C=C(\C)[C@@H](O[C@H]3C[C@H](OC)[C@@H](O[C@H]4C[C@H](OC)[C@@H](O)[C@H](C)O4)[C@H](C)O3)[C@@H](C)/C=C/C=C3\CO[C@@H]4[C@H](O)C(C)=C[C@@H](C(=O)O1)[C@]34O)O2,9.7%,nt,nt,nt,nt,nt,
C=C(C)C(=O)OCCCCCCOc1ccc(C(=O)O)cc1,-2.7%,1.0%,-15.5%,25.1µM*,-3.5%,?,
Cc1cccc(NC(=O)CN2C(=O)N/C(=C/c3ccc(-c4cccc(C(=O)O)c4C)o3)C2=O)c1,-3.6%,-10.2%,-1.8%,0.0%,20.4%,nt,
CC(=O)Nc1ccc(C(=O)Nc2nc(-c3cccnc3)cs2)cc1,5.2%,-9.3%,-3.8%,70.8µM*,-10.8%,-22.5%,
O=C1c2ccccc2C(=O)c2c1ccc(O)c2O,?,?,-18.5%,8.3%,?,?,APE1 dye cs=?;EndoIV counter=90.8%[57.1 µM];APE1 FP inh=-5.0%[57.1 µM]
CCOC(=O)c1cc(S(=O)(=O)Nc2ccc(OC)c(Cl)c2)[nH]n1,nt,-18.6%,2.7%,4.1%,nt,nt,
Oc1ccc(/C=N/N2CCOCC2)c(O)c1O,7.08µM*,2.7%,-7.5%,?,11.8%,?,APE1 dye cs=-5.4%;EndoIV counter=20.5%;APE1 FP inh=-13.4%
COc1ccc(OC)c(Nc2nn3c(=O)c4ccccc4nc3s2)c1,-23.9%,nt,nt,nt,nt,nt,
CS(=O)(=O)C1=NSC2=NC(=O)/C(=C\c3cccn3-c3ccc(Cl)cc3)C(=N)N21,?,-22.9%,?,79.4µM*,-19.5%,14.1µM*,
O=C(c1ccccc1O)N(Cc1ccco1)Cc1ccco1,nt,nt,nt,-3.4%,nt,nt,
O=C1CC(c2ccc(O)c(O)c2)Oc2cc(O)cc(O)c21 (configuration not stated),12.6µM*,-0.7%,3.7%,-6.2%,?,?,APE1 dye cs=-8.5%;EndoIV counter=30.1%;APE1 FP inh=5.6%
C/C=C(\C)C(=O)NCCN1C2=NC[C@H](C)N2C[C@@H]1Cc1ccc(OC)cc1,3.7%,0.5%,14.7%,3.8%,-10.2%,nt,
O=C1c2ccc(O)c(O)c2C(=O)c2c(O)ccc(O)c21,3.16µM*,?,-26.9%,nt,31.6µM*,3.98µM*,EndoIV counter=14.1µM*
CC(C)OC(=O)C[C@H](NC(=O)OC(C)(C)C)c1ccccc1,32.9%[12.4 µM],nt,-0.9%[12.4 µM],4.8%[21 µM],-2.7%[11.5 µM],nt,
CC(C)Cn1c(N)c(C(=O)COC(=O)C2CCCCC2)c(=O)n(C)c1=O,12.8%,-4.5%,-3.7%,7.7%,i,nt,
Nc1cc([N+](=O)[O-])ccc1N1C(=O)CCCC1=O,?,-1.8%,-15.8%,20µM*,i,?,
O=Cc1ccc2oc3nc4n(c(=O)c3c(=O)c2c1)CCCS4,?,?,28.2µM*,10µM*,12.6µM*,31.6µM*,
O=C(OCC(=O)N1CCCCCC1)c1ccc(Cl)c(S(=O)(=O)N2CCCC2)c1,?,0.8%,-6.8%,nt,-18.3%,?,APE1 dye cs=16.9%;EndoIV counter=7.6%;APE1 FP inh=-5.4%
O=C1CCC([N+](=O)[O-])C(c2cccc([N+](=O)[O-])c2)N1 (configuration not stated),0.112µM*,0.3%,0.4%,?,-3.6%,-5.1%[24.4 µM],APE1 dye cs=-6.6%;EndoIV counter=-0.9%;APE1 FP inh=-2.3%
Oc1ccc(/C=N/N=C/c2ccc(O)c(O)c2)cc1O,?,-4.7%,?,nt,nt,nt,
NS(=O)(=O)c1cccc(C(=O)NC2CCSc3ccccc32)c1 (configuration not stated),48.4%,0.8%,-3.9%,nt,nt,nt,
